# These entries were drawn from the full list.
# CYP2C19 activ – cytochrome P450 2C19 (human) activation. recombinant CYP2C19, luciferin-H EGE luminescence; stronger effect = higher value; 0 = fully inhibited enzyme, 1 = untreated enzyme. activation factor at 5 µM. 96,000 tested, under 10 active. AID 1025;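 active means activation factor of at least 2 at 5 µM in the primary screen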;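 further: 0 = wells with 2.5 mM tranylcypromine and 1 = vehicle-only wells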
# CYP2C9 inhib – human CYP2C9 inhibition; CYP2C9 Supersomes, luciferin-H conversion, luminescence; inhibition, % at 5 µM; 96,000 compounds, 20% hits; P11712;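 active means blocking of liver enzyme CYP2C9 beyond about 50% at 5 µM, limit read from the data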
# Target sequence (P11712 whole entry, looked up): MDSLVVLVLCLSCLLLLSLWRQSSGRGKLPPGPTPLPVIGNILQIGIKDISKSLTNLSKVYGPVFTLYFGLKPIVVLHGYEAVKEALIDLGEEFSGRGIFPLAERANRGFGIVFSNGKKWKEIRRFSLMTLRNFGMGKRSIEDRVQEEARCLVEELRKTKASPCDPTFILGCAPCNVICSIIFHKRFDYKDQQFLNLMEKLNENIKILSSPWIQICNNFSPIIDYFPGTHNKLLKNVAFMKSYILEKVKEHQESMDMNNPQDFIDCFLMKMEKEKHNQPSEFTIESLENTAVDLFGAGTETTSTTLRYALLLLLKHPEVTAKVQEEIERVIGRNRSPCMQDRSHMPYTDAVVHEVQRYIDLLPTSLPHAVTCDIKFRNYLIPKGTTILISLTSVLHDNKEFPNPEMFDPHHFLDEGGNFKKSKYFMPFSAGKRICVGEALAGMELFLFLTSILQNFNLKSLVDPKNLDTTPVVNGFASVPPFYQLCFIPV
# PLAP act – activators of human placental alkaline phosphatase. P05187. purified PLAP enzyme, luminescent substrate read-out; stronger effect = higher value. activation fold at 20 µM. 96,000 compounds, 1.2% hits. AID 696; in the data active means activation fold above about 2
# CYP2C9 act – CYP2C9 (human) activation. recombinant CYP2C9, luciferin-H conversion, luminescence; stronger effect = higher value; factor 1 = untreated enzyme, 0 = blocked. activation factor at 5 µM. 96,000 compounds, 1.4% hits. AID 1024;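 active means activation factor of 2 or more for CYP2C9 at a 5 µM dose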;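 further: 0 = sulfaphenazole-blocked wells and 1 = vehicle-only wells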
# CYP2C19 inhib – inhibitors of human CYP2C19; P33261; CYP2C19 Supersomes, luciferin-H EGE luminescence, 30 min; inhibition, % at 5 µM; AID 778; 96,000 compounds, 21% hits;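 active means CYP2C19 inhibition above a set limit at 5 µM in the primary screen, cut at about 50% in these data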;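 further: plate controls were negative control wells for no effect and 2.5 mM tranylcypromine positive control for full effect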
# Active calls of the source: *; x = no result shown.
SMILES,CYP2C19 activ,CYP2C9 inhib,PLAP act,CYP2C9 act,CYP2C19 inhib
CCOCCCNS(=O)(=O)c1ccc(NC(=O)N2c3ccccc3Sc3ccccc32)cc1,0.5,92*,1.4,0.1,46
N#CCSc1nc2ccccc2c(=O)n1CCC(=O)NC1CCCCC1,0,-25,1,1.2,97*
Cc1ccc(C(=O)N/C(=C\c2cccs2)C(=O)NC2CCCCC2)cc1,0.9,-23,1.1,1.2,7
Cc1ccnc2nc(C(=O)Nc3nccs3)nn12,0.9,2,1.3,1,5
COc1cccc(C(=O)NCc2ccc(N3CCN(C(=O)OC(C)(C)C)CC3)cc2)c1,0.8,44,0.9,0.6,23
N#CCCNCC1(c2ccccc2)CCCC1,0.8,0,1.2,1,16
O=C(Cc1cn2ccsc2n1)NCCc1ccc(F)cc1,0.3,4,1.2,1,72*
COCCN(CCOC)S(=O)(=O)c1ccc(C(=O)Nc2nc(-c3ccncc3)cs2)cc1,0.4,69*,1.1,0.3,56*
C=CCc1c(C)nn(CC(=O)O)c1-c1ccccc1,1,0,1.3,1,-5
Cc1ccc(CCNC(=O)C2CCCN(S(=O)(=O)c3cnc[nH]3)C2)cc1 (configuration not stated),0.1,78*,1.2,0.2,87*
O=C(O)c1cc(-c2ccc3c(c2)OCO3)nc2ccccc12,1,40,1,0.6,-2
Cc1ccccc1OCc1nc2ccc(S(=O)(=O)N3CCOCC3)cc2[nH]1,1.1,27,1.8,0.7,-8
Cn1c(=O)n(C)c2cc(NC(=O)c3cc4ccccc4o3)ccc21,0.9,-16,1,1.2,9
CCCC(=O)Nc1nnc(COC)s1,1,18,1.1,0.8,-4
COc1ccccc1NC(=O)c1cnc2n(c1=O)CCS2,1,0,0.9,1,-2
CC(C)N(Cc1nnc(-c2ccccc2Cl)o1)C(=O)c1cccc(C#N)c1,0.6,22,0.9,0.8,38
NC1=NC(=O)/C(=C\c2cccs2)S1,1,-18,1,1.2,-5
c1ccc2c(c1)Cc1cc(CN3CCOCC3)ccc1-2,0.4,15,1.2,0.8,62*
CCc1cc2c(N[C@@H](C)C(=O)O)ncnc2s1,0.9,0,1,1,7
Cc1c(N=Cc2cc3c(cc2Cl)OCO3)c(=O)n(-c2ccccc2)n1C,1,-1,0.8,1,-2
Cn1c(N2CCOCC2)c(/C=N/OC(=O)c2ccc(F)cc2)c2ccccc21,0.9,56*,1,0.4,15
COc1ccccc1C(=O)NC(C)c1nc2ccccc2[nH]1 (configuration not stated),0.4,55*,0.9,0.5,56*
O=C1c2cccnc2Nc2ccccc2N1CCCF,1.1,-16,0.9,1.2,-5
NC(=O)C1CCN(c2oc(-c3ccccc3F)nc2S(=O)(=O)c2ccc(Cl)cc2)CC1,0.5,29,0.8,0.7,52*
CC(=O)C1=C(O)C(=O)N(CC(=O)O)C1c1ccccc1Cl (configuration not stated),1,1,0.9,1,-5
SMILES,CYP2C19 activ,CYP2C9 inhib,PLAP act,CYP2C9 act,CYP2C19 inhib
CC(C)N1CC(C(=O)O)CC1=O (configuration not stated),1,-15,1.1,1.1,1
N#Cc1c(NC(=O)Cn2c(=O)oc3ccccc32)oc(-c2ccccc2)c1-c1ccccc1,0.9,76*,1.5,0.2,12
CC(C)OCCCNC(=O)c1ccccc1Oc1ccccc1,0.7,32,1,0.7,31
Cc1cccc2cc(COC(=O)COc3ccccc3)c(=O)[nH]c12,1.1,-12,1,1.1,-11
O=C(CN1C(=O)C2C3C=CC(C3)C2C1=O)Nc1nc2ccccc2[nH]1 (configuration not stated),1,7,1.8,0.9,-2
Cc1sc2nc(SCC(=O)NCc3ccco3)n(Cc3ccccc3)c(=O)c2c1C,1,59*,1,0.4,3
Fc1ccc(NC(=S)N2CCCc3ccccc32)cc1,0.6,7,0.9,0.9,40
COC(=O)c1ccccc1NC(=O)C1CC(c2ccc(F)cc2)=NO1 (configuration not stated),0.7,-50,0.9,1.5,34
CC(Sc1nc(N2CCOCC2)nc(N2CCOCC2)n1)C(=O)Nc1ccccc1 (configuration not stated),0.7,79*,1,0.2,32
COc1ccc2nc(SCC(=O)Nc3ccc4c(c3)OCCO4)[nH]c2c1,0.6,81*,1.5,0.2,36
Cc1ccnc(NC(=S)NC(=O)/C=C/c2ccco2)c1,1.1,53*,0.9,0.5,-15
O=C(c1ccc(F)cc1F)N1CCN(c2ncccn2)CC1,0.6,-3,1,1,44
COc1ccc(-n2c(C)c([N+](=O)[O-])c3ccc(O)c(CN4CCCCC4)c32)cc1,0.7,36,1.3,0.6,26
COc1cccc(NC(=O)Cc2nnc(SCC(=O)NC(C)c3ccccc3)n2C)c1 (configuration not stated),1,2,0.8,1,2
O=C(OCC(=O)N1CCCCCC1)c1cccs1,0.5,-4,0.9,1,49
O=S(=O)(c1ccc(F)cc1)N1CCC(O)(c2ccc3c(c2)OCO3)CC1,0.3,8,0.9,0.9,71*
COc1ccc(-c2cc(=O)c3ccccc3s2)cc1,0.6,64*,0.7,0.4,39
Cc1ccc(S(=O)(=O)/C(C#N)=C/c2c(N3CCC(C(N)=O)CC3)nc3c(C)cccn3c2=O)cc1,0.7,80*,1.5,0.2,33
Cn1c(Cc2ccc3c(c2)OCO3)nnc1SCC(=O)N1CCc2ccccc2C1,0.6,11,1.3,0.9,42
CC(C)CC(c1nnnn1Cc1ccco1)N1CCN(C2CCCC2)CC1 (configuration not stated),1,-3,1.1,1,4

# Screens deposited in PubChem by Sanford-Burnham Center for Chemical Genomics.
